Several values for one entry are separate records, joined by “and”; a condition that tells them apart may be missing. Equal values may be shown once. Inconclusive results are not listed. Activity calls are given as the source filed them. Unless noted, calls follow the shape of the dose curve; as a rule, active = well fitted curve in the direction sought with a large enough effect; inconclusive = small, poorly fitted or top-dose-only effect, or another doubt; inactive = no such curve, though single readings can be large; an effect the other way counts as inactive or inconclusive.
Columns and labels:
[1] = qHTS for Inhibitors of the Functional Ribonucleoprotein Complex (vRNP) of Lassa (LASV) Arenavirus: LASV Primary Screen - GLuc reporter signal (AID 1347082; calls by dose curve; tested in HEK293 reporter line; also: nearly all actives have a fitted effect of over 60% in size)
[2] = qHTS for Inhibitors of the Functional Ribonucleoprotein Complex (vRNP) of Lassa (LASV) Arenavirus: Viability assay - alamar blue signal for LASV Primary Screen (AID 1347083; calls by dose curve; tested in HEK293 reporter line; also: nearly all actives have a fitted effect of over 80% in size)
[3] = molecular target: Nucleoprotein (Lymphocytic choriomeningitis virus (strain Armstrong)) (UniProt P09992); assay: qHTS for Inhibitors of the Functional Ribonucleoprotein Complex (vRNP) of Lymphocytic Choriomeningitis Arenaviruses (LCMV): LCMV Primary Screen - GLuc reporter signal (AID 1347086; calls by dose curve; also: nearly all actives have a fitted effect of over 70% in size)
[4] = qHTS for Inhibitors of the Functional Ribonucleoprotein Complex (vRNP) of Lymphocytic Choriomeningitis Arenaviruses (LCMV): Viability assay - alamar blue signal for LCMV Primary Screen (AID 1347085; calls by dose curve; tested in HEK293 reporter line; also: nearly all actives have a fitted effect of over 80% in size)
[5] = qHTS of pediatric cancer cell lines to identify multiple opportunities for drug repurposing: Primary screen for TC32 cells (AID 1347089); also: nearly all actives have a fitted effect of over 60% in size
Method in brief: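 qHTS, TC32, 48 h drug treatment, CellTiter-Glo luminescence as a proxy for metabolically active cells; primary top concentration 46 µM (MIPE 11-pt, NPC 8-pt); confirmatory 11-pt.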

[6] = qHTS of pediatric cancer cell lines to identify multiple opportunities for drug repurposing: Primary screen for DAOY cells (AID 1347090); also: nearly all actives have a fitted effect of over 55% in size
Method in brief: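 Cell viability, CellTiter-Glo luminescence; 500-1,000 cells/well, 8- or 11-point titration, 48 h compound exposure at 37 degrees C, 5% CO2. Controls: DMSO neutral, bortezomib 2.3 µM final as positive.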

[7] = qHTS of pediatric cancer cell lines to identify multiple opportunities for drug repurposing: Primary screen for A673 cells (AID 1347092); also: nearly all actives have a fitted effect of over 45% in size
Method in brief: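 Luminescence from CellTiter-Glo, taken after 15 min at room temperature, served as the proxy for metabolically active cells following 48 h treatment. Both potency and efficacy were taken from curves fitted to the titration data.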

[8] = qHTS of pediatric cancer cell lines to identify multiple opportunities for drug repurposing: Primary screen for SK-N-MC cells (AID 1347093)
Method in brief: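 Metabolically active cells were quantified by ATP-dependent luminescence (CellTiter-Glo, 15 min at room temperature) following 48 h treatment. Cells had been plated at 500-1,000 per well and settled for 5 h beforehand.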

Measured: Potency
Potency is read from the fitted curve at half-maximal effect.

Chain of Nucleoprotein (Lymphocytic choriomeningitis virus (strain Armstrong)) (P09992 whole entry, looked up): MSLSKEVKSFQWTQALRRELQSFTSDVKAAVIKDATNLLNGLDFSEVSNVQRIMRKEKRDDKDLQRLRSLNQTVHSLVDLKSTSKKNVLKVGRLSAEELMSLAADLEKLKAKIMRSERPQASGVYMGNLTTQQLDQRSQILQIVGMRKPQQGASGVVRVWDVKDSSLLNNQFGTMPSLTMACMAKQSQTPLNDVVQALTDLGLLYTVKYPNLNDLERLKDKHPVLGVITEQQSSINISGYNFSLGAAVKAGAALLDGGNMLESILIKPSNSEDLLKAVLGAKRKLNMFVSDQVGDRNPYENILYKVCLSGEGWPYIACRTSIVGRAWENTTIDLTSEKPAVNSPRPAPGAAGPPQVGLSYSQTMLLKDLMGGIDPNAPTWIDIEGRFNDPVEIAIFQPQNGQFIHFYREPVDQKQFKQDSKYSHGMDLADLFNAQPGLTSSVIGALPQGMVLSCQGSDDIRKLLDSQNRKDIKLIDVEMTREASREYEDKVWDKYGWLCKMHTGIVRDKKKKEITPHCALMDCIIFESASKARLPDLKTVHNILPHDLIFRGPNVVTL

O=C1OC2(c3ccccc31)c1cc(I)c(O)c(I)c1Oc1c2cc(I)c(O)c1I
inactive: [1] | [2] | [3]

c1ccc(CC2=NCCN2)cc1
inactive: [1] | [2] | [3]

C[C@@H]1C[C@@H]([C@H](O)CC2CC(=O)NC(=O)C2)C(=O)[C@@H](C)C1
active: [1] 0.968 µM | [2] 158 nM and 432 nM | [4] 1.09 µM | [3] 1.37 µM | [5] 664 nM and 523 nM | [6] 1.06 µM and 1.18 µM | [7] 668 nM and 372 nM | [8] 84.1 nM and 74.3 nM

CC1(C)O[C@@H]2C[C@H]3[C@@H]4CCC5=CC(=O)CC[C@]5(C)[C@@]4(F)[C@@H](O)C[C@]3(C)[C@]2(C(=O)CCl)O1
inactive: [1] | [2] | [3]

O=C(N[C@H]1N=C(c2ccccc2F)c2cccc3c2N(CC3)C1=O)c1cc2ccccc2[nH]1
inactive: [1] | [2] | [4] | [3] | [5] | [6] | [7] | [8]

CN1C(=O)CN=C(c2ccccc2)c2cc(Cl)ccc21
inactive: [1] | [2] | [4] | [3] | [5] | [6] | [8]

N[C@@H](Cc1cc(I)c(O)c(I)c1)C(=O)O
inactive: [1] | [2] | [3]

CN1C(=O)[C@@H](NC(=O)c2cc3ccccc3[nH]2)N=C(c2ccccc2)c2ccccc21
active: [7] 6.68 µM
inactive: [1] | [2] | [4] | [3] | [5]

Source: PubChem BioAssay (NCATS)
